Experimental data as given in PubChem BioAssay AID588405 (Sanford-Burnham Center for Chemical Genomics, 2011).
Screen size: about 360,000 compounds; about 6,200 (1.7%) were called active. For the sample, actives were picked, then their nearest neighbours and some compounds at random. Unmarked numbers belong to inactive results.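 Rule for the calls: active = inhibition of at least 50% at 20 µM; inactive = the rest.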

Assay: Peg3 promoter-driven luciferase inhibitors, primary screen, cell-based, HeLa, luciferase luminescence (AID 588405)
Conditions: HeLa PEG-Prom luciferase reporter, overnight, at 20 µM, stronger effect = higher value

Row | Structure (SMILES) | inhibition
1 | CCc1nc2ccc(C(=O)N3CCC(O)(Cc4ccccc4)CC3)cn2c1N(C)C(=O)Cc1ccccc1 | 4.95%
2 | COc1ccccc1/C=C/C=N/NC(=O)CN1CCN(Cc2ccccc2)CC1 | 3.31%
3 | Cc1cccc(CN2CCN(C3CN(Cc4cn(Cc5ccccc5F)nn4)S(=O)(=O)C3)CC2)c1 (stereo not given) | -6.63%
4 | CCOc1ccc(CCN2C(=S)N([C@@H](CC(C)C)CN3CCC[C@@H]3CN3C(=S)NC[C@@H]3Cc3ccc(O)cc3)C[C@@H]2CC(C)C)cc1 | 14.2%
5 | COc1ccccc1N1CCN(/N=C\C(Br)=C\c2ccccc2)CC1 | -183%
6 | CS(=O)(=O)/C(C#N)=C/c1cccn1S(=O)(=O)c1ccc([N+](=O)[O-])cc1 | -17.4%
7 | CCOC(=O)CNC(=O)/C(=C\c1ccc(F)cc1)NC(=O)c1ccccc1 | 10.4%
8 | COc1ccc(/C(C)=N/N2CCOCC2)c(O)c1 | -9.18%
9 | NC1=C([N+](=O)[O-])C(c2ccccc2)C2=C(CCCC2=O)O1 (stereo not given) | 9.24%
10 | COCCCN(C(=O)CSCc1ccc(C)cc1)c1c(N)n(Cc2ccccc2)c(=O)[nH]c1=O | -0.45%
11 | COC(=O)c1ccc(CN2C(=O)C(Cc3ccccc3)ON=C2c2ncccc2C)o1 (stereo not given) | 3.64%
12 | COc1ccc(CC(=O)Nc2ccc(-c3nnc(-c4ccc(C)cc4)o3)cc2)cc1 | 51.2% (active)
13 | CC1(C(=O)NS(=O)(=O)c2cccc(OC(F)F)c2)CCN1C(=O)COc1ccc(Cl)cc1 (stereo not given) | -1.93%
14 | CCCCC(=O)N/N=C(\C)CC(=O)Nc1cc(Cl)ccc1OC | 93.5% (active)
15 | Brc1ccc2nc(-c3ccccc3)c(Cc3ccccc3)n2c1 | -51%
16 | CC(C)(O)C#Cc1ccc(CN2CCC(CO)(CCc3ccccc3)CC2)cc1 | 1.12%
17 | COC(=O)c1c(NC(=O)COc2ccc(Cl)cc2Cl)sc2c1CC(C)(C)NC2(C)C | 92.3% (active)
18 | COc1cc(CCN=Cc2ccccc2O)c([N+](=O)[O-])cc1OC | -5.6%
19 | S=C(NN=Cc1ccccn1)Nc1ccccn1 | -79.6%
20 | COc1ccc(S(=O)(=O)N(C)C[C@H]2Oc3c(NC(=O)Nc4ccc5c(c4)OCO5)cccc3C(=O)N([C@H](C)CO)C[C@@H]2C)cc1 | -2.6%
21 | CC(=O)N1CCN(Cc2cc(=O)oc3cc(C)ccc23)CC1 | -2.53%
22 | Cc1sc2ccccc2c1CNC[C@H]1O[C@@H](n2ccc(=O)[nH]c2=O)[C@H](O)[C@@H]1O | -4.81%

Row | Structure (SMILES) | inhibition
23 | COc1ccc(C2=NN(C(=O)c3ccccc3C(=O)O)C(c3ccccc3O)C2)cc1 (stereo not given) | -268%
24 | N/C(=N/O)c1cccn1Cc1ccccc1[N+](=O)[O-] | 3.69%
25 | COc1ccc(-c2cc(C(=O)NCCCN3CCCC3=O)c3ccccc3n2)cc1OC | -2.28%
26 | Cc1ccc(NC(=S)N(CCCN2CCCC2)Cc2cccn2Cc2ccc(Cl)cc2)cc1 | 83.4% (active)
27 | O=C(Nc1ccc(S(=O)(=O)N2CCOCC2)cc1)C1CCN(S(=O)(=O)c2ccc(Cl)cc2)CC1 | 20.9%
28 | CC(=O)Nc1ccc(NC(=O)C(C)OC(=O)c2ccccc2C(=O)c2ccc(Cl)c([N+](=O)[O-])c2)cc1 (stereo not given) | 93.7% (active)
29 | O=c1[nH]c(=S)[nH]c(O)c1/C=C1\C=Nc2ccccc21 | 60.8% (active)
30 | O=C(NCCO)c1cccc(-c2cccc3nccn23)c1 | -16.2%
31 | CC(O)c1ccc(OCCN(C)c2ccccn2)cc1 (stereo not given) | -135%
32 | CCc1nc2ccc(C(=O)Nc3cccc(OC)c3)cn2c1N(CCC(C)C)CCN(C)C | -15.1%
33 | CCOC(=O)C1=CCC(c2ccc(F)cc2)N(S(=O)(=O)c2ccc(C)cc2)C1 (stereo not given) | 18.4%
34 | Cc1cc2oc(=O)cc(CN3CCN(S(=O)(=O)c4cccs4)CC3)c2cc1C(C)C | 51.9% (active)
35 | Cc1cccc(/C(N)=N/OC(=O)c2ccccc2Cl)c1 | -145%
36 | COc1c(C)cc(C(=O)C2CCCN(S(=O)(=O)c3c(C)noc3C)C2)cc1C (stereo not given) | 34.8%
37 | COc1cccc(-c2cccc(NC(=O)C3CCN(C4CCC4)CC3)c2)c1 | 9.5%
38 | COc1cccc(CNC(=O)Cc2csc(Nc3nc(=S)[nH]c4ccccc34)n2)c1 | 29.3%
39 | CCOC(=O)C1(Cc2ccccc2C)CCCN(C(=O)c2ccc(COC)o2)C1 (stereo not given) | -235%
40 | CC(=O)Nc1cc(-c2cccc(CO)c2)cn2c(-c3cccc(C(F)(F)F)c3)cnc12 | 19.9%
41 | O=C(Nc1cccc(-c2cscn2)c1)C1CCN(Cc2ccsc2)CC1 | 5.06%
42 | CC(C)CC(N=C1NC(C)(C)Cc2ccccc21)C(=O)O (stereo not given) | 0.64%
43 | COC(=O)/C=C\C(=O)Nc1cccc([N+](=O)[O-])c1 | 106% (active)
44 | O=C(NNc1c2ccccc2nc2ccccc12)c1cc2ccccc2cc1O | 74.7% (active)

Row | Structure (SMILES) | inhibition
45 | O=C(Cc1ccc(NC(=O)C2CCCN(C(=O)CCc3ccccc3)C2)cc1)Nc1ccc(C(=O)N2CCOCC2)cc1 (stereo not given) | -12.9%
46 | COc1cccc(CNc2nc(NCc3cccs3)nc3ccsc23)c1 | 57.2% (active)
47 | C=CCn1c(COc2cccc3cccnc23)nnc1SCC(=O)OC | 16.7%
48 | COc1cc(/C=C2/C(=O)ON=C2C)ccc1OCc1ccccc1F | 66.5% (active)
49 | CCOc1cc(N2CCOCC2)c(OCC)cc1NC(=O)COc1cccc2cccnc12 | 109% (active)
50 | CC(=O)Nc1ccc(Nc2c3ccccc3nc3ccccc23)cc1 | 106% (active)
51 | Cn1c(Nc2ccc(F)cc2)nc2cc(-c3ccsc3)sc2c1=O | -53.6%
52 | Cc1cc(C(=O)COC(=O)CNC(=O)c2ccc(F)cc2)c(C)n1Cc1ccco1 | -257%
53 | CCOC(=O)c1[nH]c2ccccc2c1N=C(C)N(CC)CC | 12.3%
54 | O=C(CN1C(=O)NC2(CCOc3ccccc32)C1=O)NCc1ccc(F)cc1 (stereo not given) | 20.2%
55 | Cc1cccc(N=Nc2c(O)[nH]c3ccc(F)cc23)c1 | -236%
56 | Cc1ccc(C)c(N2CCN(C(=O)CCCn3c(=O)c4cccn4c4cccnc43)CC2)c1 | 34.6%
57 | CC1=C(C(=O)N2CCOCC2)CC(CC(=O)NCc2cccs2)C(=O)N1CCCN1CCCC1=O (stereo not given) | 0.54%
58 | CC12CCC(C(=O)N(NC(=O)c3ccccc3O)C1=O)C2(C)C (stereo not given) | 53.1% (active)
59 | CC1(C(=O)NS(=O)(=O)C2CC2)CCCN(C(=O)CSc2ccccc2)C1 (stereo not given) | 8.07%
60 | Cc1cc(=O)oc2c3c(cc(OCC(=O)NCC(O)c4ccccc4)c12)OC(C)(C)CC3 (stereo not given) | 12.4%
61 | CCOc1nc(NCCN2CCOCC2)nc(Nc2ccc(C)cc2)n1 | 5.29%
62 | CNC[C@H]1OCc2cnnn2CCCC(=O)N([C@H](C)CO)C[C@@H]1C | -4.6%
63 | NC1=CC(=O)C(=O)c2cccnc21 | 69.9% (active)
64 | Cc1ccc(Sc2ccc(NC(=O)c3ccc(F)cc3)cc2C#N)cc1 | -1.6%
65 | CN1CCN(CCCCOc2ccccc2-c2ccccc2)CC1 | 7.99%
66 | CC(C)[C@H](NC(=O)N1CC(=O)Nc2ccccc21)C(=O)N[C@@H](Cc1c[nH]c2ccccc12)C(=O)O | 14.7%

Row | Structure (SMILES) | inhibition
67 | CCOC(=O)c1ccc(NC(=O)Cc2cccs2)cc1 | -222%
68 | C=CC[C@@H](CC(=O)N[C@@H](CO)Cc1ccccc1)C(=O)N[C@H](COC(=O)[C@H](CC=C)CC(=O)OC(C)(C)C)Cc1ccccc1 | 59.8% (active)
69 | CCOc1ccc(N(CC(=O)NCC2CCCO2)S(=O)(=O)c2ccc(C)cc2)cc1 (stereo not given) | 14.4%
70 | CCN(CC)C(=O)C1CCCN(Cc2cccc(Cl)c2)C1 (stereo not given) | 3.55%
71 | COc1ccc(NC(=O)/C(Cl)=C(/Cl)S(=O)Cc2ccc(C)cc2)cn1 (stereo not given) | 109% (active)
72 | CC1(Oc2cccc(F)c2)CCN(Cc2ccccc2OC(F)F)C1 (stereo not given) | 2.93%
73 | Cc1cc(C)cc(C(=O)NCCN2CCOCC2)c1 | 3.53%
74 | O=C(NCCCO)c1cc2c([nH]c3ccccc32)c(-c2ccc(F)cc2)n1 | 23.9%
75 | O=C(Nc1ccccc1)c1nnsc1S(=O)(=O)c1ccc(Cl)cc1 | 67.4% (active)
76 | COc1ccc(S(=O)(=O)N2CCCCC2c2cc(C(=O)NCc3ccc(F)cc3)no2)cc1 (stereo not given) | 15.3%
77 | O=C(NNC(=O)c1ccccc1O)c1ccccc1O | 23.7%
78 | COc1cc(F)c(C2=CC(=O)CC(C)(C)C2)cc1F | -42.1%
79 | CN(C)CCCN(C(=O)c1ccc(S(=O)(=O)N2CCCCCC2)cc1)c1nc2ccc(Br)cc2s1 | 57.8% (active)
80 | COc1ccc(OC)c(C(O)c2nc3ccccc3n2C)c1 (stereo not given) | 0.26%
81 | C=C(C)COc1ccc(-c2ncncc2-c2ccc(OC)cc2)c(O)c1 | -25.6%
82 | Cc1cc2oc(=O)cc(CN(C)Cc3ccccc3)c2cc1Cl | -133%
83 | CC(C)(C)C(=O)NC(NC(=S)Nc1ccc(S(N)(=O)=O)cc1)C(Cl)(Cl)Cl (stereo not given) | 17%
84 | COc1cccc(CN(C)CC(O)COC(c2ccccc2)c2ccccc2C)c1 (stereo not given) | 4.99%
85 | Cc1ccc2c(C(=O)CN3CCCC3)c(C)[nH]c2c1 | 7.2%
